Results filed as inconclusive are left out. Activity calls are given as the source filed them. The call rests on the fitted dose curve; in most records, active means well fitted curve in the direction sought with a large enough effect; inconclusive means small, poorly fitted or top-dose-only effect, or another doubt; inactive means no such curve, though single readings can be large; an effect the other way counts as inactive or inconclusive.
What was measured:
[1] = tested on: MCC-13; assay: qHTS assay to identify novel small-molecules to repurpose for Merkel cell carcinoma treatment (AID 1296009); details: MCC and control cell lines, CellTiter-Glo viability, 72 h; series mostly up to 46 µM; further: nearly all actives have a fitted effect of over 60% in size
Method in brief: (§1)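 Cell viability measured by CellTiter-Glo following 72 hr compound treatment at 37 degree celsius, with NPC and MIPE libraries tested in 8- and 11-point concentration series.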

[2] = tested on: MCC-26; assay: as above; details: MCC and control cell lines, CellTiter-Glo viability, 72 h; series mostly up to 46 µM
Method in brief: as §1

[3] = tested on: MKL-1; assay: as above; details: MCC and control cell lines, CellTiter-Glo viability, 72 h; series mostly up to 46 µM
Method in brief: as §1

[4] = tested on: MKL-2; assay: as above; details: MCC and control cell lines, CellTiter-Glo viability, 72 h; series mostly up to 46 µM
Method in brief: as §1

[5] = tested on: UISO; assay: as above; details: MCC and control cell lines, CellTiter-Glo viability, 72 h; series mostly up to 46 µM
Method in brief: as §1

[6] = tested on: WaGa; assay: as above; details: MCC and control cell lines, CellTiter-Glo viability, 72 h; series mostly up to 46 µM
Method in brief: as §1

[7] = tested on: C33A; assay: Primary qHTS to identify gynecologic anti-cancer compounds using libraries of approved drugs and bioactive compounds (AID 1345084); details: Gynecologic cancer cell panel viability, ATPlite luminescence, 48 h; series mostly up to 57.5 µM; further: nearly all actives have a fitted effect of over 55% in size
Method in brief: (§2)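 Five-point cytotoxicity, 48 h drug exposure at 37 C, 5% CO2, on cells seeded 16 h beforehand. ATP content read by ATPlite luminescence.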

[8] = tested on: CASKI; assay: as above; details: Gynecologic cancer cell panel viability, ATPlite luminescence, 48 h; series mostly up to 57.5 µM
Method in brief: as §2

[9] = tested on: Es-2; assay: as above; details: Gynecologic cancer cell panel viability, ATPlite luminescence, 48 h; series mostly up to 57.5 µM
Method in brief: as §2

[10] = tested on: HeLa; assay: as above; details: Gynecologic cancer cell panel viability, ATPlite luminescence, 48 h; series mostly up to 57.5 µM
Method in brief: as §2

[11] = tested on: Hek293T; assay: as above; details: Gynecologic cancer cell panel viability, ATPlite luminescence, 48 h, control line for the selectivity index; series mostly up to 57.5 µM
Method in brief: as §2

[12] = tested on: JEG-3; assay: as above; details: Gynecologic cancer cell panel viability, ATPlite luminescence, 48 h; series mostly up to 57.5 µM
Method in brief: as §2

[13] = tested on: OV90; assay: as above; details: Gynecologic cancer cell panel viability, ATPlite luminescence, 48 h; series mostly up to 57.5 µM
Method in brief: as §2

[14] = tested on: PA-1; assay: as above; details: Gynecologic cancer cell panel viability, ATPlite luminescence, 48 h; series mostly up to 57.5 µM
Method in brief: as §2

[15] = tested on: SKOV3; assay: as above; details: Gynecologic cancer cell panel viability, ATPlite luminescence, 48 h; series mostly up to 57.5 µM
Method in brief: as §2

[16] = tested on: Tov-21-G; assay: as above; details: Gynecologic cancer cell panel viability, ATPlite luminescence, 48 h; series mostly up to 57.5 µM
Method in brief: as §2

[17] = tested on: Tov112D; assay: as above; details: Gynecologic cancer cell panel viability, ATPlite luminescence, 48 h; series mostly up to 57.5 µM
Method in brief: as §2

[18] = tested on: CAOV3; assay: as above; details: Gynecologic cancer cell panel viability, ATPlite luminescence, 48 h; series mostly up to 57.5 µM
Method in brief: as §2

Measured: Potency

CC(=O)OCC(=O)[C@@]1(O)CCC2C3CCC4=CC(=O)CC[C@]4(C)C3[C@@H](O)C[C@@]21C (some centres undefined)
not listed: [18]
inactive: all other assays above

Cc1cccc(N(C)C(=S)Oc2ccc3c(c2)CCC3)c1
not listed: [6]
inactive: all other assays above

Nc1ncnc2nc[nH]c12
not listed: [15] | [18]
inactive: all other assays above

Cc1onc(-c2c(Cl)cccc2Cl)c1C(=O)Cl
not listed: [18]
inactive: all other assays above

Brc1ccccc1-c1ccccc1
not listed: [18]
inactive: all other assays above

CNC[C@H](O)[C@@H](O)[C@H](O)[C@H](O)CO
not listed: [11] | [18]
inactive: all other assays above

CCCC(=O)O[C@]1(C(=O)CC)CC[C@H]2[C@@H]3CCC4=CC(=O)CC[C@]4(C)[C@H]3[C@@H](O)C[C@@]21C
not listed: [6]
inactive: all other assays above

CC1(C)O[C@@H]2C[C@H]3[C@@H]4C[C@H](F)C5=CC(=O)C=C[C@]5(C)[C@@]4(F)[C@@H](O)C[C@]3(C)[C@]2(C(=O)CO)O1
not listed: [18]
inactive: all other assays above
